# PLK1 PBD block – inhibitors of human PLK1 polo-box domain binding; AID 720504; Plk1 PBD binding of FITC phosphopeptide, fluorescence polarization; actives 2.8% (n = 360,000); P53350; Potency, µM, for the others: max response, negative = inhibition, hits mostly inhibitors; further: series mostly up to about 57 µM; nearly all actives have a fitted effect of over 65% in size
# VDR inh – blocks the human vitamin D receptor. VDR-SRC2-3 peptide fluorescence polarization, 2 h. Potency, µM, without a hit: max response, negative = inhibition, most hits filed as inhibitors. actives 0.93% (n = 400,000). AID 504847
# Target sequence (P11473 whole entry, looked up): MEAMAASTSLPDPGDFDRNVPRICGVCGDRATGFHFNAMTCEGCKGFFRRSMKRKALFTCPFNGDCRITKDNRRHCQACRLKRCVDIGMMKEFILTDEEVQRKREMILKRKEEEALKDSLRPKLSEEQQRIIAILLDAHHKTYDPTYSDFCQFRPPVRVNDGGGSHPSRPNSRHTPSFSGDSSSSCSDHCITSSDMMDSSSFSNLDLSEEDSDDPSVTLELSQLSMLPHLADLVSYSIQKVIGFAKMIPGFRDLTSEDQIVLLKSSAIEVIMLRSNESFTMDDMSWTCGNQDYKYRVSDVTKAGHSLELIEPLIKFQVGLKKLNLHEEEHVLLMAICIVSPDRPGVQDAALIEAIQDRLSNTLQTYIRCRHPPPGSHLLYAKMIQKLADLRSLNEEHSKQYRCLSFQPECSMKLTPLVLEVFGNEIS
#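 Two reagent solutions held at 4 deg C in the dark were dispensed, compounds pinned at 23 nl, and the mixture incubated 2 h at room temperature. Read-out: fluorescence polarization of VDR–SRC2-3 peptide binding.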
# Tau fibril ThT – tau fibrillization inhibition (ThT binding). Potency, µM (top dose mostly 57.4 µM), without a hit: at the top dose activity, negative = inhibition, actives largely listed as inhibitors. P10636. actives 2.1% (n = 270,000). recombinant tau K18 P301L, heparin-induced fibrillization, ThT fluorescence. AID 1460; further: nearly all actives have a fitted effect of over 55% in size
# Target sequence (P10636 561-689 P618L limits assumed): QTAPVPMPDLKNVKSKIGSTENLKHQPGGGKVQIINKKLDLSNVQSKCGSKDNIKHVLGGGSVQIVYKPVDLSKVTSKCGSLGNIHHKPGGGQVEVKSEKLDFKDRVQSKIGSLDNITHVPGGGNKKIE
#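 Fibril formation assay: tau K18 P301L at 15 uM with trace Alexa 594 label, heparin inducer 20 uM, pH 7 sodium acetate buffer, 37 C for 6 hr; endpoint ThT signal.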
# Tau FP inhib – tau fibrillization inhibition (FP). P10636. Potency, µM (top dose mostly 57.7 µM), for inactives: at the highest dose activity, negative = inhibition, usual class: inhibitors. actives 0.39% (n = 280,000). AID 1468. K18 P301L tau heparin fibrillization, Alexa594 FP, 6 h; further: nearly all actives have a fitted effect of over 55% in size
#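 Steps: dispense K18 P301L tau (15 uM plus 0.24 uM Alexa 594 tracer, final) in pH 7 sodium acetate; add compound; add heparin (20 uM final); incubate 6 hr, 37 C; add ThT (30 uM final); after 1 hr ambient, read FP.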
# Sfp PPTase inh – Sfp phosphopantetheinyl transferase inhibition; Biochemical Sfp PPTase activity, qHTS; Potency, µM, inactives show largest response in the series, negative = inhibition, most hits filed as inhibitors; actives 3.5% (n = 310,000); AID 1490;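 further: the enzyme is Sfp with the accession as filed and its product quenches rhodamine fluorescence; 0% = enzyme reaction without inhibitor and -100% = no enzyme wells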
#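 Sfp 15 nM + cpd, 15 min RT; start w/ rhodamine-CoA 5 uM, BHQ-2-YbbR 12.5 uM (final); 50 mM Hepes pH 7.6, 10 mM MgCl2, 0.01% NP-40, 0.01% BSA; read 525/598 nm at 0 and 30 min.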
# Tau fluor cs – counter-screen for tau fibril formation inhibitors; AID 1463; Potency, µM (top dose mostly 57.7 µM), for the others: top-dose activity change, negative = decrease; tau K18 P301L Alexa594 fluorescence, heparin fibrillization; actives 0.93% (n = 280,000); further: nearly all actives have a fitted effect of over 55% in size
#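 Human tau K18 P301L (15 uM unlabeled, 0.24 uM Alexa 594-labeled) in 100 mM sodium acetate pH 7 with 20 uM heparin, 6 hr at 37 C. ThT 30 uM added, 1 hr ambient; Alexa 594 FP and total fluorescence read at 555/632 nm.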
# Active calls of the source: *; ? = inconclusive; · = no result shown; ! = not active in a repeat; [ ] = dose if it differs, or a comment. Shown are actives, neighbours in structure and some others; about 6% of the full set was active somewhere. The call rests on the fitted dose curve; in most records, active means well fitted curve in the direction sought with a large enough effect; inconclusive means small, poorly fitted or top-dose-only effect, or another doubt; inactive means no such curve, though single readings can be large; an effect the other way counts as inactive or inconclusive. Unless noted, on the % scale 0 is the no-effect control and ±100 the full control effect; potency means the concentration at half of the fitted maximal effect.
SMILES,PLK1 PBD block,VDR inh,Tau fibril ThT,Tau FP inhib,Sfp PPTase inh,Tau fluor cs
Cc1ccc(NC(=O)N2CCc3c([nH]c4ccccc34)C2c2ccccc2F)c(Cl)c1 (stereo not given),·,12%,-1%,4%,·,-11%
CCC(=O)NNC(=S)NC(=O)c1ccc(C)cc1,?,-3%,-10%,-2%,56µM*,4%
Cc1ccc(C(c2cccc(Br)c2)c2c(C)[nH]c3ccccc23)s1 (stereo not given),·,-10%,?,?,·,5.6µM*[quencher]
CSc1ccc(CN2CCC(C(=O)NCc3ccc(C)cc3)CC2)cc1,-19%,11%,4%,6%,56µM*,1%
O=C(NC1CCCCCC1)C1CCN(C(=O)N2CCOc3ccccc32)CC1,·,10%,11%,?,·,7.1µM*[quencher]
CCc1cccc2c(C(=O)COC(=O)/C=C/c3ccc(O)c(OC)c3)c[nH]c12,-5%,6%,?,-9%,11%,16µM*[quencher]
O=C1S/C(=C\c2ccc(O)c([N+](=O)[O-])c2)C(=O)N1Cc1cccc([N+](=O)[O-])c1,24µM*,-28%,11µM*,18%,-29%,?
COc1ccc(C(C#N)=C2C=CC(=NO)C=C2)cc1,27µM*,?,·,-30%,25µM*,-52%
CC(=O)c1cccc(NS(=O)(=O)c2ccc3[nH]c4c(c3c2)CCCCCC4)c1,·,3%,-7%,5%,·,14µM*[quencher]
COc1cc(NC(=O)N2CCC3(CC2)Nc2cc(F)ccc2-n2cccc23)cc(OC)c1OC,·,16%,-11%,?,·,13µM*[quencher]
O=C1CC(=O)c2c1cccc2[N+](=O)[O-],·,·,·,?,79µM*,5.6µM*[quencher]
CC1CCN(S(=O)(=O)c2ccc(NC(=O)Cn3nnc(-c4ccccc4F)n3)cc2)CC1,-6%,27%,3%,7.9µM*,8%,?
O=C(CN1CCCc2ccccc21)N/N=C/c1c(O)ccc2ccccc12,13%,-11%,?,15%,6%,14µM*[quencher]
CC(=O)NC1Sc2ccccc2N=C1c1ccccc1 (stereo not given),19µM*,79µM*,?,-11%,16µM*,-16%
CN1CCN(CC(O)Cn2c3ccccc3c3ccccc32)CC1 (stereo not given),-11%,8%,·,·,50µM*,·
CCN(CCN(C)C)C(=O)Cn1ncc2c([nH]c3ccc(C)cc32)c1=O,·,-2%,-4%,-6%,·,1%
O=C(/C=C/c1cccnc1)c1cccc(O)c1,-13%,?,·,·,?,·
CCCc1ccc(Oc2cn[nH]c2-c2ccc(O)cc2O)cc1,-9%,18%,?,?,8%,6.3µM*[quencher]
COc1ccc(CN2CCNC(=O)C2CC(=O)N(C)Cc2ccncn2)c(OC)c1 (stereo not given),-7%,1%,-12%,-9%,-2%,-6%
O=S(=O)(Nc1nc(-c2sccc2Cl)cs1)c1cc(Cl)ccc1Cl,17µM*,?,?,-10%,-24%,-21%
CC1CCCCN1S(=O)(=O)c1ccc(C(=O)Nc2ccccc2-c2nc3ccccc3s2)cc1 (stereo not given),-7%,-1%,10%,7%,4%,0%
O=C(COC(=O)/C=C/c1ccccc1[N+](=O)[O-])NNC(=O)c1ccc(F)cc1,-6%,1%,·,·,·,·
Cc1ccccc1C(=O)Nc1cccc(C(=O)N/N=C/c2cc(Cl)cc([N+](=O)[O-])c2O)c1,-25%,-2%,4µM*,7%,15%,?
O=C(O)c1cccc(CN2C(=O)S/C(=C/c3ccccc3[N+](=O)[O-])C2=O)c1,-26%,?,?,?,21%,-16%
CCCNC(=O)c1ccc(N2CCC3(CC2)CC(c2ccccc2)=NO3)c(NC(=O)c2ccccc2)c1,0%,3%,·,·,56µM*,·
SMILES,PLK1 PBD block,VDR inh,Tau fibril ThT,Tau FP inhib,Sfp PPTase inh,Tau fluor cs
O=C(O)c1ccc(N/C(=N\S(=O)(=O)c2ccc(Cl)cc2)c2ccccc2)cc1,-10%,-7%,-8%,-11%,22%,-7%
Fc1ccc(Nc2nc(SCc3cccc(Cl)c3)nc3ccccc23)cc1,·,-3%,11%,8.9µM*,·,?
COC(=O)C1=C(O)/C(=C/c2ccc(OCC(=O)Nc3ccc(OC)cc3)cc2)N=C1C,-4%,·,·,·,·,·
O=C(/C=C/c1ccc(O)cc1)c1ccccc1,0%,-15%,-19%,15%,-6%,-3%
Cc1cc(Nc2cccc(C(F)(F)F)c2)nc2ccc(NC(=O)c3cccc(Cl)c3)cc12,·,3%,?,?,·,7.1µM*[quencher]
CCOC(=O)OCC1C=C[C@H](c2cc(-c3ccccc3)ccc2O)C(c2ccc(C(C)=O)cc2)O1 (stereo not given in full),·,·,2%[11.5 µM],4%[11.6 µM],13%,?
COc1ccc(-n2c(SCC(=O)c3ccc(Cl)cc3)nc3c([nH]c4ccccc43)c2=O)cc1,·,9%,-4%,-4%,·,-7%
CCN1C(=O)S/C(=C/c2c(OCc3ccc(C(=O)O)cc3)ccc3ccccc23)C1=O,38µM*,?,?,2%,?,2%
O=C(COc1ccc(S(=O)(=O)N2CCOCC2)cc1Cl)NCc1ccc2c(c1)OCO2,-1%,·,·,·,·,·
Cc1ccc(S(=O)(=O)/C=C/C#N)cc1,·,11µM*,?,-20%,2.8µM*,-5%
COc1ccc(/C=N/N=C2/NC(=O)C(CC(=O)O)S2)cc1OCc1ccc(Cl)cc1 (stereo not given),-21%,-20%,-18%,12%,-3%,3%
COc1ccc(OC)c(NC(=O)N2c3ccccc3Sc3ccccc32)c1,·,-6%,-12%,-8%,·,?
COc1ccc(OCc2nnc3n2N=C(c2ccc(OC)cc2)CS3)cc1,?,-6%,-8%,10%,11%,-9%
CCCCCCCCCCCCCC[C@@H](O)[C@@H](O)[C@H](CO)NC(C)=O,·,-9%,·,·,?,·
CCN(CC)S(=O)(=O)c1cccc(NC(=O)C2SC(=Nc3ccc(C)cc3C)C(C(=O)NCC3CCCO3)=C2N)c1 (stereo not given),-6%,5%,-14%,?,8%,13µM*[quencher]
CS(=O)(=O)N(CC(=O)Nc1ccccc1Br)Cc1ccccc1,-2%,-21%,·,·,2%,·
Oc1ccccc1-c1cc(-c2ccco2)[nH]n1,-3%,-19%,12%,-3%,-3%,?
CCCCN(CC)C(=O)c1oc2ccc(S(=O)(=O)N3CCCC3)cc2c1C,30µM*,?,·,·,8%,·
Cc1cccc(CSc2nc(-c3cccc(C)c3)nc3c2Cc2c(CO)cnc(C)c2O3)c1,·,9%,-10%,0%,·,-1%
CCCCNC(=O)C1(C)CCCCN1C(=O)c1cc2ccccc2s1 (stereo not given),2%,·,·,·,·,·
Cc1ccccc1N(C)C(=O)c1noc2c1COc1ccccc1-2,·,11%,8%,4%,·,-16%
Cc1nn(-c2ccccn2)c2nc(-c3cccs3)cc(C(=O)N3CCOCC3)c12,12µM*,?,3%,1%,-8%,-3%
